Assay in all cases: NCI-60 one-dose screen, 48 h (100 = growth as untreated, 0 = no growth, -100 = all killed)
The test system of assay [1] is MDA-MB-468 breast. Conditions: 10 µM unless noted.
Assay [2] relates to NCI-H226 lung. Conditions: 10 µM.
Assay [3] concerns HOP-62 NSCLC. Particulars: 10 µM.
The subject of assay [4] is NCI-H460 lung. Particulars: 10 µM.
Assay [5] has as its system A549/ATCC NSCLC. Particulars: 10 µM.
Assay [6] relates to COLO 205 colon. Particulars: 10 µM.
The subject of assay [7] is DU-145 prostate. Conditions: 10 µM.
Assay [8] relates to K-562 leukemia. Particulars: 10 µM.
The test system of assay [9] is SF-539 CNS. Particulars: 10 µM.
For assay [10], the system named is M14 melanoma. Particulars: 10 µM.
Assay [11] concerns HCT-15 colon. Conditions: 10 µM.
Assay [12] concerns HT29 colon. Conditions: 10 µM.
The test system of assay [13] is SNB-75 CNS. Particulars: 10 µM.
The subject of assay [14] is SNB-19 CNS. Conditions: 10 µM.
In assay [15] the test system is U251 CNS. Particulars: 10 µM.
Assay [16] concerns PC-3 prostate. Particulars: 10 µM.
Assay [17] concerns LOX IMVI melanoma. Particulars: 10 µM.
For assay [18], the system named is MOLT-4 leukemia. Particulars: 10 µM.
The subject of assay [19] is RPMI-8226 leukemia. Particulars: 10 µM.
The subject of assay [20] is SK-OV-3 ovarian. Particulars: 10 µM.

The structures appear in SMILES notation. Several values for one entry are separate records, joined by “and”; a condition that tells them apart may be missing. Identical values can stand only once. This is part of a sample that, as a whole, favours compounds with a hit. Of some 83,000 tested, about 20% had one in any assay.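 For each line, cells grew in 96-well plates with the test compound present at a single concentration for 48 hours.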 A number with no mark means an inactive call. Activity calls are given as the source filed them. How the source made its calls: active means growth percent below 10; inactive means the rest.

Take `C#C[C@]1(O)CC[C@H]2[C@@H]3CC=C4c5sc(Nc6ccc(OC)nc6)nc5CC[C@]4(C)[C@H]3CC[C@@]21C`: the growth in assay [1] was 17.4%.

Turning to `O=C(Nc1cccc(-c2nc(-c3ccc(NC(=O)c4cccnc4)cc3Cl)no2)c1)Nc1ccc(NC(=O)C2CC2)c(C(F)(F)F)c1`, in [1], the growth was -72.6% (active).

Consider `COc1cccc(O)c1/C=C1\SCc2cc3c(OC)cccc3[o+]c21`, for which the growth in [2] is 98.2%; in [3], 105%; in assay [4] it was 127%; in assay [5] it was 108%; in assay [6], 140%; in [7] it was 114%. Moreover, the growth was 106% in [8]; 98% in [9]; 106% in assay [10]; 111% in [11]; 113% in [12]; 115% in assay [13]. Also, the growth in [14] was 101%; in assay [15] it was 114%; in [16] it was 97.9%; in [17], 103%; in assay [18], 112%; in assay [19] it was 107%. The growth in assay [20] was 118%; in [1] it was 112%.

On to `C=CCn1c(SCC(=O)Nc2ccc(C(=O)/C=C/c3cc(OC)c(OC)c(OC)c3)cc2)nnc1-c1cc(-c2ccc(Cl)cc2)nc2ccccc12`, for which the growth in assay [1] was 108%.

Take `Cc1ccc(-c2nc(C#N)c(S(=O)(=O)N3CCN(S(C)(=O)=O)CC3)o2)cc1`: the growth in assay [2] is 85.6%; in assay [3], 95.6%; in assay [4], 79.9%; in assay [5], 92.9%; in [6], -69.3% (active); in assay [7] it was 68.7%. The growth in [8] is 6.88% (active); in assay [9] it was 40.3%; in [10] it was 22.6%; in assay [11], -74.5% (active); in [12], -6.5% (active); in assay [13], 107%. Also, the growth is 93.9% in assay [14]; 78.7% in [15]; 68.3% in assay [16]; -88.6% (active) in assay [17]; 0.383% (active) in assay [18]; 4.64% (active) in assay [19]. For the same compound, the growth is 105% in [20] and -68.5% (active) in [1].

Turning to `O=C(c1ccccc1)c1ccc2nc(-c3ccccc3Br)[nH]c2c1`, the growth in assay [2] was -27.8% (active); in [3], -46.6% (active); in assay [4] it was -22.4% (active); in [5], -57.9% (active); in assay [6], -75.5% (active); in assay [7], -76% (active). In addition, the growth in assay [8] was -3.28% (active); in [9] it was -96.1% (active); in [10], -70.1% (active); in [11], -37.7% (active); in assay [12], -71.3% (active); in [13], -41.9% (active). Also, the growth in assay [14] was 4.77% (active); in assay [15] it was -94.7% (active); in assay [16], -19.4% (active); in [17], -94.6% (active); in assay [18], -15.3% (active); in assay [19], -17.9% (active). The growth is 24% in assay [20] and -57.2% (active) in [1].

Regarding `C[C@H]1[C@H](C)CC[C@]2(CO)CC[C@]3(C)C(=CC[C@@H]4[C@@]5(C)Cc6c([nH]c7ccccc67)C(C)(C)[C@@H]5CC[C@]43C)[C@H]12`, the growth in assay [1] is 77.8%.

In the case of `O=C(CC(=O)Nc1ccc(Oc2ncnc3scc(Nc4n[nH]c(=S)s4)c23)cc1)Nc1ccc(Br)cc1`, the growth was 94.4% in assay [2]; 99.8% in assay [3]; 107% in assay [4]; 101% in [5]; 107% in assay [6]; 107% in assay [7]. In addition, the growth is 76.4% in [8]; 104% in assay [9]; 98.1% in [10]; 100% in [11]; 112% in assay [12]; 95.6% in assay [13]. The growth in [14] is 99.9%; in assay [15] it was 103%; in assay [16], 99.9%; in assay [17], 66.2%; in [18], 85.3%; in assay [19], 110%. For the same compound, the growth was 98.4% in [20] and 120% in assay [1].

For `Cc1ccc2c(c1)C(=O)/C(=C/c1c[nH]c3ccccc13)S2`, the growth in assay [2] was 40.8%; in assay [3] it was 47.4%; in [4], 33.6%; in assay [5], 64.6%; in assay [6], 67.8%; in assay [7], 78.2%. The growth in [8] is 19%; in assay [9], 48.1%; in assay [10] it was 64.2%; in [11], 29.5%; in assay [12], 55.6%; in assay [13] it was 41.1%. Moreover, the growth was 27.3% in assay [14]; 22.7% in assay [15]; 23.7% in assay [16]; 19.1% in assay [17]; 32% in [18]; 32.3% in [19]. The growth in [20] is 84.4%; in [1], 17.8%.

On to `COc1ccc(-c2cnoc2-c2cc(OC)c3c(c2)OCCO3)cc1`, for which, in assay [1], the growth is 20.4%.

Regarding `Cc1c2cnccc2c(C)c2c1c1cc(C3OCCCO3)ccc1n2C`, the growth in assay [1] was -34% (active).

For the compound `O=C(O)CCCCCCCCCCN1C(=O)/C(=C2/C(=O)N(CC(=O)O)c3ccc(Br)cc32)SC1=S`, in assay [1], the growth was 102%.

In the case of `COc1ccccc1-c1c(-c2ccc(Cl)cc2)c2cc3c(cc2[nH]c1=O)OCCO3`, in assay [1], the growth was 62.7%.

Take `CCOC(=O)c1ccc2[nH]c(O)c(C(=Nc3ccc(N(C)C(=O)CN4CCN(C)CC4)cc3)c3ccccc3)c2c1`: in [1], the growth is -84.4% (active).

Consider `CSc1ncc(C)c(Nc2ccc(Cl)cc2)n1`, for which, in assay [1], the growth was 129%.

Take `Cc1cc[n+](CCCCCCCCCC[n+]2ccc(C)cc2)cc1`: in [1], the growth is 6.78% (active).

Turning to `Cc1ccc(C(=O)N/N=C/c2ccc3c(c2)OCO3)cc1`, the growth in assay [1] was 101%.

For the compound `COC1(OC)C2(Cl)CCC1(Cl)C(Cl)=C2Cl`, the growth in assay [1] is 111%.

`COc1ccc2c(Cl)cc(NC(=O)Nc3c(C)cccc3C)nc2c1`: the growth in assay [1] was 79.2%.

In the case of `CCCCNC(=O)c1ccc(OCC)cc1`, in assay [1], the growth was 117%.

As to `Cc1ccccc1NC1CC(=O)N(c2ccc(Cl)cc2Cl)C1=O` (stereo not given), the growth in assay [1] is 105%.

`COC(=O)CCCCN=Cc1c(O)c(O)c(C(C)C)c2cc(C)c(-c3c(C)cc4c(C(C)C)c(O)c(O)c(C=NCCCCC(=O)OC)c4c3O)c(O)c12`: the growth in assay [1] is 18.6%.

As for `CNC(=O)c1ccc(C)c(-n2c(C)cc(OCc3ccc(F)cc3F)c(Br)c2=O)c1`, in [1], the growth is 53.4% and 63.5%.

In the case of `COc1cc2nnn3c4ncccc4c(N=O)c3c2cc1OC`, in [1], the growth was -50.9% (active).

Turning to `O=S(=O)(NCCNc1nccc(-c2c(-c3ccc(F)c(O)c3)nc3sccn23)n1)c1ccc(Cl)cc1`, in assay [1], the growth was 19.5%.

On to `O=C(Nc1nc(C(=O)N2CCN(C(c3ccccc3)c3ccccc3)CC2)cs1)c1ccc(NC2CCCCC2)c([N+](=O)[O-])c1`, for which the growth in [1] was 104%.

For `COc1ccc(Cl)cc1NC(N)=S`, in [1], the growth was 101%.

On to `CC(=O)N(C)N=Nc1ccc(C)cc1`, for which the growth in assay [1] was 104%.

Regarding `COc1cccc(-c2nn(-c3ccccc3)cc2-c2ccnc(NCCCNS(=O)(=O)c3ccc(Cl)cc3)c2)c1`, in assay [1], the growth was 25.6%.

`CCCOC(=O)N[C@H]1CCc2c(Cl)c(OC)c(OC)c(OC)c2-c2ccc(SC)c(=O)cc21`: in [1], the growth was -18.6% (active).

As for `Cc1ccc(NC(=S)/N=c2/n(-c3ccccc3)nc3n2CCN3C2=NCCN2)cc1`, the growth in assay [1] is 104%.

With `O=C(/C=C/c1cccc2ccccc12)c1ccc(NC(=O)c2ccccc2CN2C(=O)c3ccccc3C2=O)cc1`, in [1], the growth was 51.3%.

As for `O=c1[nH]c(=O)c2[nH]c(=O)[nH]c2[nH]1`, the growth in [1] was 85.6%.

Consider `COc1ccc(C(=O)N2C=Cc3ccccc3C2C#N)cc1` (stereo not given), for which the growth in assay [1] is 82.9%.

As for `COc1ccc2c(c1)/C(=C/c1cc(OC)c(OC)c(OC)c1)C(=O)N2C`, the growth in assay [1] is 25.9%.

For `CN(C)CCC(=O)c1ccc(O)cc1`, the growth in assay [1] was 107%.

As to `CN(C)CCN1C(=O)c2cccc3c(-c4ccc5ncn(C6CCCCC6)c5c4)ccc(c23)C1=O`, the growth in [1] was 4.33% (active).

Turning to `CC(=O)O[C@H]1CC[C@@]2(C)[C@@H](CC[C@@H]3[C@@H]2CC(=O)[C@@]2(C)[C@H]3C[C@@H](C3CCCC3=O)[C@@H]2C(C)=O)C1` (stereo not given in full), the growth in assay [1] was 114%.

Take `O=C(CCCCCCNC(=O)C(O)(O)C(F)(F)F)Nc1ccc(-c2ccccc2)cc1`: the growth in assay [1] is -10.5% (active).

In the case of `CC(=O)NNC(=S)/N=C\C(C(=O)c1ccccc1)=C(/O)c1ccccc1`, the growth in assay [1] is 114%.

Regarding `Cc1ccc(-n2c3c(c(-c4ccccc4)c2-c2ccccc2)C2=NCCN2C=N3)cc1`, the growth in assay [1] is 81.8%.

Take `Cc1c(C(=O)NCCCc2ccccc2)sc2ncc(-c3ccc(Br)cc3)n12`: the growth in assay [1] is 108%.

For `Cc1ccc(C2=NN3C(C2)c2cc(Br)ccc2OC32CCN(Cc3ccccc3)CC2)o1` (stereo not given), the growth in assay [1] was 105%.

`O=C(c1ccccc1)c1cc2ccccc2oc1=O`: in assay [1], the growth was 97.3%.

With `Nc1nc(=S)c2ncn(C3OC(COC(=O)c4ccc(Cl)cc4)C(OC(=O)c4ccc(Cl)cc4)C3OC(=O)c3ccc(Cl)cc3)c2[nH]1` (stereo not given), the growth in [1] is 23.6%.

Regarding `Cc1ccc(C(=O)Cc2ccccc2)c(O)c1`, the growth in assay [1] was 117%.

Turning to `Cc1c(C(=O)O)c(=O)n(-c2ccccc2)n1C`, the growth in [1] was 127%.

`COc1ccc(-c2cc(Cc3cccs3)c(=O)n(Cn3ccc4ccccc43)n2)cc1`: the growth in assay [1] is 110%.

As to `O=C1CCCN1C1CCN2CCCc3cccc1c32` (stereo not given), the growth in [1] was 118%.

With `C[C@H](c1nc2ccc(N)cc2[nH]1)[C@H]1CC[C@H]2[C@@H]3CCC4=CC(=O)CC[C@]4(C)[C@H]3CC[C@]12C`, the growth in assay [1] is 68.1%.

Values taken from PubChem BioAssay (NCI).
